m5-HT2A agonist: mouse HTR2A agonism via beta-arrestin recruitment; P35363; CHO-K1 mHTR2A beta-arrestin complementation, luminescence; percent of 30 µM serotonin response; activation, % at 7.6 µM; 360,000 compounds, 0.66% hits;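 active = activation above a run cutoff, the mean activation of all tested compounds plus 3 SD, cut at about 14% in these data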;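 note: 0% = plate median of compound wells and 100% = 30 µM serotonin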
LANA-H2A inh: blocks KSHV LANA binding to histone H2A/H2B; Q9QR71; cell-free LANA-H2A/H2B peptide, fluorescence polarization; inhibition, % (concentration not given with the values); 320,000 compounds, 0.6% hits; in the data active = inhibition mostly above about 10%, no sharp cut-off; inactive = mostly below about 6.7%
Rtt109 HAT inh: inhibitors of Candida albicans Rtt109/Vps75 histone acetyltransferase. AID 540336. Q5AAJ8. 330,000 compounds, 0.16% hits. purified Rtt109/Vps75, ThioGlo CoA-SH fluorescence, 4 h. inhibition, % at 34.9 µM;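 active = inhibition of at least 50% in every replicate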
TLR4 MyD88 comp: TLR4-MyD88 interaction inhibition in cells | HeLa CL3-4 TLR4/MyD88 BLA complementation, FRET ratio | inhibition, % at 8.4 µM | 200,000 compounds, 0.18% hits; in the data active = inhibition above about 25%;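 note: 0% = vehicle and 100% = reference inhibitor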
NOD2 RIPK2 PPI: inhibitors of human NOD2-RIPK2 interaction; O43353; CHO BLA complementation NOD2-RIPK2, CCF4 ratio; inhibition, % at 4.98 µM; 360,000 compounds, 0.38% hits; AID 624267; in the data active = inhibition above about 21%;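 note: 0% = vehicle only and 100% = reference blocker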
Target sequence (O43353 whole entry, looked up): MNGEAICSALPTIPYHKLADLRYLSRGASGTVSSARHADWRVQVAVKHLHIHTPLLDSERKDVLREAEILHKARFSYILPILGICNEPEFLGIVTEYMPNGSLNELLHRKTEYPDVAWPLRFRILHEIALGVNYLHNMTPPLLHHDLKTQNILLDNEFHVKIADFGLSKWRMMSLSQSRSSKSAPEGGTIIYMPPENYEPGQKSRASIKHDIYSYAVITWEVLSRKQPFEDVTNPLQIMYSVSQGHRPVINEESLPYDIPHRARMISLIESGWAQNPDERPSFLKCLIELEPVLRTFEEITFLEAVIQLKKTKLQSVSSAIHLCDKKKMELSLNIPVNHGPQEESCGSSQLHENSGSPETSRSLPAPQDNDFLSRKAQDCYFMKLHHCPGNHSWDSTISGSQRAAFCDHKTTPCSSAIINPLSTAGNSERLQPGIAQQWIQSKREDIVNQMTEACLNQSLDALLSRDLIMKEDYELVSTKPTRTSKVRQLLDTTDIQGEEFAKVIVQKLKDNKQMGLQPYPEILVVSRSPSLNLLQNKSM
TLR9-MyD88 block: blocks human TLR9 binding to MyD88; CHO BLA complementation TLR9-MyD88, CCF4 FRET ratio; Q9NR96+Q99836; AID 504734; inhibition, % at 4.98 µM; 340,000 compounds, 0.21% hits;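 active = inhibition above the mean over all tested compounds plus 3 SD, cut at about 21% in these data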;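 note: 0% = DMSO only wells and 100% = clavulanate BLA inhibitor control wells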
MOR ag counter: OPRM1 agonism in mouse HTR2A counterscreen; shares compounds with m5-HT2A agonist; U2OS OPRM1 beta-arrestin PathHunter, luminescence; DMSO 0%, DAMGO 9.3 µM 100%; activation, % at 9.3 µM; 2,300 compounds, 5.3% hits; AID 624380;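 active = mean activation above the mean of DMSO-only wells plus 3 SD, cut at about 0.5% in these data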
m5-HT2A ag conf: mouse HTR2A agonism confirmed. shares compounds with m5-HT2A agonist. CHO-K1 PathHunter beta-arrestin recruitment, luminescence; DMSO 0%, 30 µM serotonin 100%. activation, % at 7.6 µM. 2,300 compounds, 19% hits;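 active = mean activation across triplicates above the hit threshold derived in the original primary screen, cut at about 15% in these data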
An asterisk follows results filed as active; i = inactive; · = not tested or not shown. This is a sample that favours compounds with a hit; in the whole collection about 1.8% have one here.

SMILES	m5-HT2A agonist	LANA-H2A inh	Rtt109 HAT inh	TLR4 MyD88 comp	NOD2 RIPK2 PPI	TLR9-MyD88 block	MOR ag counter	m5-HT2A ag conf
CSCCCc1cn([C@@H](CO)C(=O)NCCCCCCCCCCC(=O)N2CCNCC2)nn1	24*	-5	6	·	-6	2	-1	-3
CCOc1ccc(-c2cc(C(=O)NCc3cc(OC)cc(OC)c3)[nH]n2)c(C)c1	6	·	·	·	-9	·	·	·
COC(=O)CCCn1cc(CN(C)C2CN(Cc3cn(CCCC(=O)OC)nn3)S(=O)(=O)C2)nn1 (stereo unspecified)	-4	·	·	·	-4	·	·	·
COc1cccc(N/C=C/C(=O)c2ccc(Cl)cc2)c1	1	i	-1	-4	8	7	·	·
Cc1ccsc1C(=O)OCC(=O)NCC1CCCO1 (stereo unspecified)	18*	3	-7	-10	7	2	-1	-2
CCCc1cc(=O)[nH]c(SCC(=O)N2c3ccccc3CC2C)n1 (stereo unspecified)	14*	-1	2	·	-12	-5	0	-4
O=C1CC(c2ccc(F)cc2)C(n2cncn2)C(O)=C1C1NCCc2ccccc21 (stereo unspecified)	0	4	-2	3	1	-5	·	·
CN1C(=O)Cc2cc(S(=O)(=O)N3CCN(c4cccc(Cl)c4)CC3)ccc21	3	3	10	·	-9	2	·	·
O=C(Nc1nnc([C@H]2C[C@H](O)[C@@H](CO)O2)s1)c1ccccc1F	4	·	·	·	0	·	·	·
CC(C)CC(NC(=O)C(NC(=O)OC(C)(C)C)C(C)C)C(N)=O (stereo unspecified)	6	-2	7	7	5	-2	·	·
CCOC(=O)c1c2c(n(Cc3ccccc3)c1C)C(=O)C(=O)c1ccccc1-2	15*	·	1	·	-2	2	1.8*	9
CC1CC(C)CN(C(=O)c2ccc3nc[nH]c3c2)C1 (stereo unspecified)	16*	-3	7	·	-8	3	-1	-3
CC(C)c1cc(C(=O)Nc2cc(Br)ccc2O)no1	17*	-1	-11	7	-5	2	0.7*	2
COc1ccc(Nc2nnc(-c3ccc(O)cc3)c3ccccc23)cc1	30*	-4	13	3	2	-7	0	6
N#Cc1ccccc1S(=O)(=O)N1CCN(C(=O)C2CC(=O)N(c3ccc4c(c3)OCCO4)C2)CC1 (stereo unspecified)	5	-1	10	·	-10	-1	·	·
O=C1C2CCCN2C(c2ccc(F)cc2)N1c1cccc(Cl)c1 (stereo unspecified)	17*	0	8	-9	-9	-3	-1	1
CCCC(=O)N1CCC1(C)C(=O)NS(=O)(=O)c1cccc(C)c1 (stereo unspecified)	0	·	·	·	3	·	·	·
O=C(Nc1ccccc1)N1CCN(c2nc3ccccc3s2)CC1	27*	0	-1	-9	7	-6	0	0
Cc1oc2c(C)c3oc(=O)c(CCC(=O)NCCCN4CCOCC4)c(C)c3cc2c1C	-2	-4	-6	·	5	-10	·	·
COc1ccccc1-c1csc(C(O)c2ccccc2)n1 (stereo unspecified)	-1	·	·	·	-9	·	·	·
CCOC(=O)N1CCN(C/C(C)=C/c2ccccc2)CC1	18*	4	-12	-3	-4	2	-1	57*
COc1ccc(C(C)(O)c2nc(-c3cccc(C(F)(F)F)c3)cs2)cc1 (stereo unspecified)	-6	·	·	·	4	·	·	·
CCn1c(O)c(/C=C2\C=Nc3ccccc32)sc1=Nc1ccc(C)cc1	-1	3	-7	6	0	13	·	·
CCCNC(=O)C1(C)CCCN(C(=O)c2cccc(C#N)c2)C1 (stereo unspecified)	-1	·	·	·	-3	·	·	·
CCOC(=O)c1ccc(NC(=O)CCc2nnc3ccc(N4CCCC4)nn23)cc1	24*	2	10	·	12	0	-1	-3
SMILES	m5-HT2A agonist	LANA-H2A inh	Rtt109 HAT inh	TLR4 MyD88 comp	NOD2 RIPK2 PPI	TLR9-MyD88 block	MOR ag counter	m5-HT2A ag conf
COc1ccccc1-c1ccc2c(c1)C(C)(Cc1cc(Cl)ccc1C(F)(F)F)C(=O)N2 (stereo unspecified)	1	·	·	·	-2	·	·	·
O=C(Cn1sc2ccccc2c1=O)Nc1ccccc1	-5	·	·	·	18	1	·	·
OC[C@@H]1CN(Cc2ccco2)C[C@H](n2cnc3c(NC4CC4)ncnc32)O1	-1	·	·	·	-5	·	·	·
Fc1ccc2nc3[nH]c4ccccc4c3nc2c1	22*	-4	1	16	9	7	0	-1
CC(C)(C)c1cc2nc3c(c(=O)n2[nH]1)CN(Cc1ccccc1)C3=O	3	-4	·	·	-2	·	·	·
Cc1ccc(C(=O)N=c2sccn2C)cc1S(=O)(=O)N1CCOCC1	-7	2	-12	·	-1	2	·	·
O=C(CSc1ccccc1)NCc1ccco1	15*	2	2	-8	8	7	-1	3
NC(=O)CC(NC(=O)c1ccccc1)c1ccc(NC2CCCCCCC2)c([N+](=O)[O-])c1 (stereo unspecified)	19*	3	-1	·	1	9	0	-2
O=C(CSc1nc(-c2cccs2)nc2ccccc12)NC1CCS(=O)(=O)C1 (stereo unspecified)	19*	-1	-1	·	-12	-6	0.5*	-2
CN1CCN(C(=O)CN2C(=O)COc3ccc(S(=O)(=O)N4CCOCC4)cc32)CC1	18*	·	-4	·	-11	5	-1	12
COCC1CCN(C(=O)c2cc(COc3ccc(-n4cncn4)cc3)on2)C1 (stereo unspecified)	4	-1	-12	·	-8	-6	·	·
CCS(=O)(=O)C1=NN2C(=N)/C(=C\c3ccc(SCc4ccco4)o3)C(=O)N=C2S1	18*	·	10	3	4	2	2.2*	13
CCC(C(=O)O)n1cnc2scc(-c3ccc(C)c(C)c3)c2c1=O (stereo unspecified)	24*	0	-8	·	-9	-4	0	-2
COc1cccc(CNCCNC(=O)c2nonc2N)c1	19*	1	4	3	2	-13	-1	-5
COc1ccccc1CC(NC(C)=O)C(=O)N1CCN(C(=O)c2cccs2)CC1 (stereo unspecified)	4	-1	0	4	-9	2	·	·
Cc1csc2c(N3CCN(C(=O)Nc4ccc(OC(F)(F)F)cc4)CC3)ncnc12	14*	1	-1	·	13	4	0	1
CCc1cc2c(SCc3ccc(C(=O)OC)o3)ncnc2s1	15*	1	-5	·	-5	1	0	-2

Screens (PubChem)
